Screening results from PubChem BioAssay.
This is a sample that favours compounds with a hit; in the whole collection about 2.3% have one here.
MmCpn inh: M. maripaludis TRiC chaperonin inhibition; purified Mm-Cpn ATPase, ADP Transcreener TR-FRET; 330,000 tested, 0.031% active; Potency, µM (top dose mostly 76.9 µM), for the others: at the top dose activity, negative = inhibition, most hits filed as inhibitors; note: potency is the fitted concentration of half-maximal effect; % is set by controls: 0 for no effect and ±100 for the full control effect; nearly all actives have a fitted effect of over 80% in size
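Inhibition of chaperonin ATP hydrolysis is measured as reduced ADP production, detected by competitive TR-FRET in which signal falls with ADP. Final enzyme 25 nM and ATP 10 uM, reacted 30 min at 37°C.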
FUS yeast rescue: FUS proteinopathy suppression in yeast. S. cerevisiae FUS-expressing, growth rescue, OD600, 24 h. 390,000 tested, 0.24% active. Potency, µM (series often up to 76.6 µM), hits mostly activators;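 note: potency is the fitted concentration of half-maximal effect; plate controls were DMSO vehicle for no effect and reference control for full effect; nearly all actives have a fitted effect of over 55% in size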
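S. cerevisiae expressing FUS from galactose induction served as the toxicity model. Growth after 24hr at 30C, read as absorbance at 600 nm, indicates suppression of toxicity; compounds dosed at several concentrations.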
Abeta rescue: A-beta toxicity reversal in yeast | yeast expressing A-beta42, growth rescue, OD600, 48 h; response scale: 0% DMSO, 100% iron-clioquinol control | Potency, µM (highest dose often 46.1 µM), most hits filed as activators | 410,000 tested, 0.063% active; note: potency is the fitted concentration of half-maximal effect; nearly all actives have a fitted effect of over 55% in size
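Growth rescue measured by 600 nm absorbance after 48 h yeast culture at 30 C with compound. Values normalized between DMSO and an equimolar ferric chloride plus clioquinol control.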
aSyn yeast inh: inhibitors of alpha-synuclein toxicity in yeast. AID 652106. Potency, µM (titrated, usually from 46.1 µM), for inactives: top-dose growth rescue (activation), hits mostly activators. Yeast expressing alpha-synuclein, growth rescue, BacTiter-Glo, 24 h. 370,000 tested, 0.14% active; note: potency is the fitted concentration of half-maximal effect; % of control where 0% means no effect; nearly all actives have a fitted effect of over 65% in size
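Screening used galactose-induced yeast with toxic alpha-synuclein levels, exposed to compound for 24 hr at 30 deg C. Cell growth, read with BacTiter-Glo luminescence, gave the measured signal.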
CCT chaperon mod: cytosolic chaperonin activity modulation. purified chaperonin ATPase assay, HTRF ADP detection, 30 min. activity change, % (test concentration not listed), hits read low. 360,000 tested, 0.3% active; in the data active = activity change below about -30%; note: % is set by controls: 0 for no effect and ±100 for the full control effect
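First, chaperonin was dispensed at 40 nM or 20 nM final depending on batch activity. Next, compounds were pinned at 76 uM and ATP added at 10 uM. After 30 min at 37 °C, ADP detection reagents ran 30 min at ambient temperature.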
TDP43 rescue: inhibitors of TDP-43 toxicity in yeast; TDP-43 expressing yeast growth rescue, BacTiter-Glo, 24 h; Potency, µM (highest dose often 46.1 µM), without a hit: at the top dose growth rescue (activation), most hits filed as activators; 410,000 tested, 1.8% active; AID 652104; note: potency is the fitted concentration of half-maximal effect; % of control where 0% means no effect; nearly all actives have a fitted effect of over 50% in size
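Yeast expressing TDP-43 (pregrown in raffinose, seeded at OD600=0.02 in galactose medium) exposed to compounds 24 hr at 30 deg C. Growth read by BacTiter-Glo luminescence; rescue of toxicity appears as increased signal.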
* marks the source's active call; other numbers are inactive results; i = inactive; ? = inconclusive; . = no result shown; [ ] = another dose, or the depositor's remark. Unless noted, calls come from the whole dose curve; as a rule, active = well fitted curve in the direction sought with a large enough effect; inconclusive = small, poorly fitted or top-dose-only effect, or another doubt; inactive = no such curve, though single readings can be large; an effect the other way counts as inactive or inconclusive.

SMILES	MmCpn inh	FUS yeast rescue	Abeta rescue	aSyn yeast inh	CCT chaperon mod	TDP43 rescue
C#Cc1ccc(NC(=O)C2(C)CCN2C(=O)C/C=C/c2ccccc2)cc1 (stereo not given)	.	i	i	20%	3	25µM*
CCOC(=O)C1CCN(C(=O)c2ccc3c(c2)sc2nc(-c4ccccc4)cn23)CC1	.	?	i	.	.	?
CC(=O)C1=C(c2ccc(Cl)c(Cl)c2)N(C(C)=O)n2cnnc2S1	.	i	i	.	.	10µM*
C[C@H]1[C@@H](OC(=O)Nc2cccc(Cl)c2)CC[C@@]23CCCN2C(=O)CCC[C@@H]13	.	i	.	.	.	.
Cn1c(N)c(C(C[N+](=O)[O-])c2c(F)cccc2Cl)c(=O)n(C)c1=O (stereo not given)	-4%	i	i	10%	-1	11µM*
Nc1cccc(S(=O)(=O)N2CCCN(S(=O)(=O)c3ccc4c(c3)OCCO4)CC2)c1	.	i	.	.	.	.
Cc1ccccc1-c1nc(-c2cccnc2)no1	2%	i	i	0%	0	14µM*
CC(OC(=O)CCc1c[nH]c2ccccc12)C(=O)c1ccccc1 (stereo not given)	-9%	i	i	6%	-5	35µM*
CN1CCC(N[C@@H](Cc2c[nH]c3ccccc23)C(=O)NCC(c2ccccc2)c2ccccc2)(C(=O)NC2CCCCC2)CC1	.	i	.	.	.	.
Cc1ccc(COC[C@H](CC(C)C)N2CCN(C(=O)c3cccc(C(F)(F)F)c3)CCC2=O)cc1	.	4.5µM*	i	12%	1	16µM*
O=C(CNc1ccc(Br)cc1)c1ccc(O)cc1	0%	i	i	-27%	0	10µM*
CCc1ccc(-n2ncc(Cl)c(Oc3ccc(OC)cc3)c2=O)cc1	.	i	.	.	.	.
COc1cccc(N(C)C(=O)[C@@H](C)[C@@H](O)c2ccc(C(C)=O)cc2)c1	.	i	.	.	.	.
Cc1c(C(=O)Nc2nc(-c3ccccn3)cs2)oc2ccccc12	-2%	?	i	-29%	2	6.3µM*
COc1ccc(N2C(=O)CC(SCC(=O)O)C2=O)cc1 (stereo not given)	-1%	i	i	1%	-1	1%
C=CCN1C(=O)[C@@H](CC(=O)NCc2ccccc2)[C@]2(C(=O)OC)CCCCC=C12	.	i	.	.	.	.
CN1C(=O)c2ccccc2N(C)C1c1ccccc1Cl (stereo not given)	0%	i	i	13%	0	16µM*
CCOC(=O)c1[nH]c2c(c1Cc1ccccc1C)C(=O)CC(c1ccccc1)C2 (stereo not given)	.	i	i	.	.	-3%
O=C1c2ccccc2NC(c2cn[nH]c2-c2ccccc2)N1O (stereo not given)	1%	.	i	-4%	-4	14%
CCN(CC)S(=O)(=O)c1ccc(N2CCOCC2)c(NC(=O)c2ccccc2)c1	1%	i	i	9%	2	23%
CC(=O)N1CCn2c3ccc(C)cc3c3cccc1c32	-2%	i	i	14%	-1	14µM*
CNc1ccccc1C(C)(C)c1cc(-c2cccc(Br)c2)no1	-2%	i	?	-6%	-2	-4%[9.22 µM]
CCCCc1nc(NCCNC(=O)c2ccccc2)c(C#N)c2c1CSC(C)(C)C2	-5%	i	i	-7%	0	22µM*
COc1cc(N(C)C)ccc1/C=C1\C=Cc2ccccc21	.	.	.	-9%	.	.
CC(=O)C(Sc1ncnc2sc3c(c12)CCCC3)C(C)=O	-2%	i	?	?	1	18µM*
SMILES	MmCpn inh	FUS yeast rescue	Abeta rescue	aSyn yeast inh	CCT chaperon mod	TDP43 rescue
O=C(Nc1ccccc1)OCC1CCCO1 (stereo not given)	.	i	i	2%	-1	3%
N=c1c2c(ncn1CCN1CCOCC1)Oc1ccc3ccccc3c1C2c1ccccc1 (stereo not given)	3%	i	i	.	-1	-26%
Cc1ccc(Nc2nc3ccccc3s2)c(C)c1	3%	i	i	-1%	-1	25µM*
Cc1[nH]n(-c2ccccc2)c(=O)c1/C=N/N1C(=O)c2cccc3cccc(c23)C1=O	-1%	i	?	?	0	18µM*
Cc1cccnc1Nc1nc(-c2ccc(O)cc2O)cs1	-5%	i	i	?	0	22µM*
CCn1c2ccccc2c2cc(NC(=O)COC(=O)c3cc(F)ccc3C)ccc21	.	i	.	.	.	.
COc1ccc(C/C(N)=N/OC(=O)c2ccc(Cl)cc2)cc1	1%	i	i	-16%	-1	?
COc1ccc([C@H]2CC(=O)C=C(c3ccc(O)cc3)C2)cc1OC	2%	i	i	1%	1	14%
O=C(CNC(=O)c1ccccc1)NCC(=O)OCC(=O)c1cccc2ccccc12	.	.	.	1%	.	.
C[C@@H]1[C@@H](O)C[C@@]2(CC(=O)c3ccccc3O2)O[C@H]1c1ccccc1	.	i	.	.	.	.
C[C@@H]1CCCCO[C@@H](CN(C)Cc2ccncc2)[C@@H](C)CN([C@H](C)CO)C(=O)c2cc(NC(=O)c3ccccc3)ccc2O1	.	i	i	-2%	-34*	24%
Cc1ccc(NC(=O)/C=C\C(=O)N(c2ccc(C(C)C)cc2)C(C(=O)NCc2ccco2)c2ccc(F)cc2)cc1 (stereo not given)	.	?	i	.	.	2%
CC(/C=N/NC(=O)c1cc(C2CC2)[nH]n1)=C\c1ccccc1	0%	i	i	0%	-14	8%
CC(C)(O)c1[nH]c2cc(C(F)(F)F)ccc2c1C(C)(C)O	-2%	i	?	13%	-13	35µM*
COc1ccc(C(=O)OCCN2CCN(C3CN(Cc4cn(Cc5cccc(F)c5)nn4)S(=O)(=O)C3)CC2)cc1OC (stereo not given)	.	i	.	.	.	.
COc1ccc(C(=O)Nc2ccc(N3CCOCC3)cc2)cc1OC	0%	i	i	-26%	-2	-18%
CCOc1cccc(NC(=O)C2CC(=O)N(C)C(=Nc3cccc(F)c3)S2)c1 (stereo not given)	0%	i	i	?	-3	?
CCc1ccccc1NC(=O)c1ccc2nc(C(C)C)oc2c1	.	i	i	.	.	-2%
Fc1cccc(Cc2c(-c3ccccc3)nc3ccc(Br)cn23)c1	.	i	i	2%	2	24%
CCCCCCCCCC[n+]1ccc(/C=C/c2ccc(N(C)C)cc2)c2ccccc21	.	.	.	-76%	.	.
CN(Cc1cnc2nc(N)nc(N)c2n1)c1ccc(C(=O)NC(CCC(=O)O)C(=O)O)cc1 (stereo not given)	.	.	i	2%	0	16µM*
O=C(O)c1ccc2c(c1Nc1ccccc1)C(=O)c1ccccc1C2=O	-4%	i	i	13µM*	0	-35%
CC1=C(C(=O)Nc2cc(Cl)ccc2C)C2(CCCCC2)OC1=O	.	i	i	.	.	35µM*
Cc1ccc(CNC(=O)c2ccc(N3CCC4(CC3)CC(c3cccc(Br)c3)=NO4)c(N)c2)cc1	-5%	18µM*	i	4%	1	4%
